Experimental data published in PubChem BioAssay AID1159580 (chemical genetic matrix, 2015).
Out of some 5,500 compounds screened, about 2,000 (36%) were called active. Inconclusive results (about 18%) are left out. Rule as the data show it: active = normalized growth mostly below about 0.91 (no sharp cut-off); inconclusive = no clear call, values can overlap the other calls; inactive = mostly above about 0.92. Some of the results follow.

Assay: chemical genetic growth profiling, strain panel (AID 1159580);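 also: tested at 20 µM; growth read once vehicle control cultures reached saturation at 30 °C; 1 = growth at the plate median or of vehicle wells; lower values mean less growth of the strain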
Conditions: growth OD

Measured: normalized growth

COc1cc(OC)c2c(OC)c(-c3ccc4c(c3)OCO4)c(=O)oc2c1
active: S. cerevisiae deletion strains, locus YLR262C, strain YPT6 (second series), stronger effect = lower value 0.783 | S. cerevisiae deletion strains, locus YLR320W, strain mms22, stronger effect = lower value 0.867 | S. cerevisiae deletion strains, locus YMR205C, strain PFK2, stronger effect = lower value 0.866 | S. cerevisiae deletion strains, locus YNL071W, strain lat1, stronger effect = lower value 0.816 | S. cerevisiae deletion strains, locus YNL307C, strain MCK1, stronger effect = lower value 0.792 | S. cerevisiae deletion strains, locus YPL051W, strain arl3, stronger effect = lower value 0.899
inactive: S. cerevisiae deletion strains, locus YJR075W, strain HOC1, stronger effect = lower value 0.972 | S. cerevisiae deletion strains, locus YKL009W, strain mrt4, stronger effect = lower value 1 | S. cerevisiae deletion strains, locus YKL068W, stronger effect = lower value 0.984 | S. cerevisiae deletion strains, locus YKL085W, strain MDH1 (second series), stronger effect = lower value 0.99 | S. cerevisiae deletion strains, locus YKL085W, strain MDH1, stronger effect = lower value 0.99 | S. cerevisiae deletion strains, locus YKL160W, strain elf1, stronger effect = lower value 0.931 | S. cerevisiae deletion strains, locus YKL190W, strain CNB1, stronger effect = lower value 0.984 | S. cerevisiae deletion strains, locus YKR001C, strain vps1, stronger effect = lower value 0.927 | S. cerevisiae deletion strains, locus YKR026C, strain gcn3, stronger effect = lower value 0.992 | S. cerevisiae deletion strains, locus YKR091W, strain srl3, stronger effect = lower value 0.978 | S. cerevisiae deletion strains, locus YLL001W, strain dnm1, stronger effect = lower value 0.97 | S. cerevisiae deletion strains, locus YLL026W, stronger effect = lower value 0.979 | S. cerevisiae deletion strains, locus YLL041C, strain sdh2, stronger effect = lower value 0.987 | S. cerevisiae deletion strains, locus YLR027C, strain aat2, stronger effect = lower value 0.934 | S. cerevisiae deletion strains, locus YLR039C, strain RIC1, stronger effect = lower value 0.865 | S. cerevisiae deletion strains, locus YLR058C, strain SHM2, stronger effect = lower value 0.99 | S. cerevisiae deletion strains, locus YLR102C, strain apc9, stronger effect = lower value 1 | S. cerevisiae deletion strains, locus YLR113W, strain HOG1, stronger effect = lower value 0.917 | S. cerevisiae deletion strains, locus YLR221C, strain rsa3, stronger effect = lower value 0.943 | S. cerevisiae deletion strains, locus YLR258W, strain gsy2, stronger effect = lower value 0.959 | S. cerevisiae deletion strains, locus YLR262C, strain YPT6, stronger effect = lower value 0.879 | S. cerevisiae deletion strains, locus YLR268W, strain sec22, stronger effect = lower value 0.946 | S. cerevisiae deletion strains, locus YLR330W, strain CHS5, stronger effect = lower value 0.991 | S. cerevisiae deletion strains, locus YLR342W, strain FKS1 (second series), stronger effect = lower value 0.952 | S. cerevisiae deletion strains, locus YLR342W, strain FKS1, stronger effect = lower value 0.957 | S. cerevisiae deletion strains, locus YLR357W, strain rsc2, stronger effect = lower value 0.997 | S. cerevisiae deletion strains, locus YLR370C, strain arc18, stronger effect = lower value 0.981 | S. cerevisiae deletion strains, locus YLR371W, strain rom2, stronger effect = lower value 0.984 | S. cerevisiae deletion strains, locus YLR384C, strain iki3, stronger effect = lower value 0.977 | S. cerevisiae deletion strains, locus YLR418C, strain cdc73, stronger effect = lower value 0.849 | S. cerevisiae deletion strains, locus YML016C, strain PPZ1, stronger effect = lower value 0.985 | S. cerevisiae deletion strains, locus YML032C, strain rad52, stronger effect = lower value 0.995 | S. cerevisiae deletion strains, locus YML120C, strain ndi1, stronger effect = lower value 0.998 | S. cerevisiae deletion strains, locus YML124C, strain tub3, stronger effect = lower value 0.986 | S. cerevisiae deletion strains, locus YMR058W, strain fet3, stronger effect = lower value 0.962 | S. cerevisiae deletion strains, locus YMR078C, strain ctf18, stronger effect = lower value 0.991 | S. cerevisiae deletion strains, locus YMR125W, strain sto1, stronger effect = lower value 1 | S. cerevisiae deletion strains, locus YMR129W, stronger effect = lower value 0.989 | S. cerevisiae deletion strains, locus YMR223W, strain ubp8, stronger effect = lower value 0.981 | S. cerevisiae deletion strains, locus YMR231W, strain pep5, stronger effect = lower value 0.973 | S. cerevisiae deletion strains, locus YMR263W, strain SAP30, stronger effect = lower value 0.966 | S. cerevisiae deletion strains, locus YMR307W, strain GAS1, stronger effect = lower value 0.905 | S. cerevisiae deletion strains, locus YNL067W, strain RPL9B, stronger effect = lower value 0.99 | S. cerevisiae deletion strains, locus YNL128W, strain TEP1, stronger effect = lower value 1 | S. cerevisiae deletion strains, locus YNL153C, strain GIM3, stronger effect = lower value 0.988 | S. cerevisiae deletion strains, locus YNL183C, strain NPR1, stronger effect = lower value 0.888 | S. cerevisiae deletion strains, locus YNL209W, strain ssb2, stronger effect = lower value 0.987 | S. cerevisiae deletion strains, locus YNL233W, strain BNI4, stronger effect = lower value 0.965 | S. cerevisiae deletion strains, locus YNL248C, strain rpa49, stronger effect = lower value 0.978 | S. cerevisiae deletion strains, locus YNL250W, strain rad50, stronger effect = lower value 0.997 | S. cerevisiae deletion strains, locus YNL271C, strain bni1, stronger effect = lower value 0.987 | S. cerevisiae deletion strains, locus YNL298W, strain CLA4, stronger effect = lower value 0.997 | S. cerevisiae deletion strains, locus YNL322C, strain KRE1 (second series), stronger effect = lower value 0.993 | S. cerevisiae deletion strains, locus YNL322C, strain KRE1, stronger effect = lower value 0.993 | S. cerevisiae deletion strains, locus YNR049C, strain mso1, stronger effect = lower value 0.992 | S. cerevisiae deletion strains, locus YNR052C, strain pop2, stronger effect = lower value 0.991 | S. cerevisiae deletion strains, locus YOL006C, strain TOP1, stronger effect = lower value 0.89 | S. cerevisiae deletion strains, locus YOL012C, strain htz1 0.711 | S. cerevisiae deletion strains, locus YOL147C, strain pex11, stronger effect = lower value 0.985 | S. cerevisiae deletion strains, locus YOR001W, strain rrp6, stronger effect = lower value 0.991 | S. cerevisiae deletion strains, locus YOR061W, strain CKA2, stronger effect = lower value 0.989 | S. cerevisiae deletion strains, locus YOR069W, strain VPS5, stronger effect = lower value 0.988 | S. cerevisiae deletion strains, locus YOR070C, strain gyp1, stronger effect = lower value 0.977 | S. cerevisiae deletion strains, locus YOR080W, strain dia2, stronger effect = lower value 0.989 | S. cerevisiae deletion strains, locus YOR083W, strain WHI5, stronger effect = lower value 0.937 | S. cerevisiae deletion strains, locus YOR106W, strain vam3, stronger effect = lower value 0.957 | S. cerevisiae deletion strains, locus YOR136W, strain idh2, stronger effect = lower value 0.99 | S. cerevisiae deletion strains, locus YOR144C, strain elg1, stronger effect = lower value 0.982 | S. cerevisiae deletion strains, locus YOR184W, strain ser1, stronger effect = lower value 0.891 | S. cerevisiae deletion strains, locus YOR231W, strain MKK1, stronger effect = lower value 0.943 | S. cerevisiae deletion strains, locus YOR265W, strain rbl2, stronger effect = lower value 0.981 | S. cerevisiae deletion strains, locus YOR270C, strain vph1, stronger effect = lower value 0.835 | S. cerevisiae deletion strains, locus YOR290C, strain snf2, stronger effect = lower value 0.932 | S. cerevisiae deletion strains, locus YOR316C, strain cot1, stronger effect = lower value 0.983 | S. cerevisiae deletion strains, locus YPL055C, strain LGE1, stronger effect = lower value 0.949 | S. cerevisiae deletion strains, locus YPL078C, strain atp4, stronger effect = lower value 0.945 | S. cerevisiae deletion strains, locus YPL106C, strain sse1, stronger effect = lower value 0.945 | S. cerevisiae deletion strains, locus YPL240C, strain hsp82, stronger effect = lower value 0.984 | S. cerevisiae deletion strains, locus YPL241C, strain CIN2, stronger effect = lower value 0.992 | S. cerevisiae deletion strains, locus YPL256C, strain CLN2, stronger effect = lower value 0.959 | S. cerevisiae deletion strains, locus YPR119W, strain clb2, stronger effect = lower value 0.97 | S. cerevisiae deletion strains, locus YPR141C, strain kar3, stronger effect = lower value 1 | S. cerevisiae deletion strains, locus YPR163C, strain tif3, stronger effect = lower value 0.969 | S. cerevisiae deletion strains, locus YPR167C, strain met16, stronger effect = lower value 0.989 | S. cerevisiae deletion strains, strain wtn01, stronger effect = lower value 0.968 | S. cerevisiae strains, strain wild type, stronger effect = lower value 0.982
